Structures are written as SMILES. Values without a mark were called inactive. For some of these results: Potency and affinity values are given separately. Calls of active or inactive are those of the source. Unless noted, no rule for the calls is given here.

Experiment [1] is described as follows: antimalarial activity against Dd2 strain (AID 2302;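 active = growth inhibition above 50% at the single 2 µM test dose, taken to imply half-maximal potency below 2 µM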;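 also: 0% = DMSO untreated growth and 100% = chloroquine plus artemisinin killed control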). The note with it: P. falciparum Dd2 in RBCs, LDH growth readout, 72 h; at 2 µM; stronger effect = higher value.
The nature of experiment [2]: human hepatoma cell viability loss – ATP luminescence, cytotoxicity control for P. falciparum antimalarial project, primary screen (AID 2303;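 active = inhibition above 50%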;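 also: 0% = DMSO wells and 100% = digitonin-killed cells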). The note with it: HepG2 viability, 24-48 h, at 10 µM, stronger effect = higher value.
Experiment [3] concerns the target L-lactate dehydrogenase (Plasmodium falciparum (isolate CDC / Honduras)) (UniProt Q27743). The experiment is described as follows: PfLDH activity inhibition – cell lysate, 3D7 strain, counter-screen for P. falciparum growth inhibition project (AID 2304).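 Also: 0% = vehicle and 100% = reference inhibitor.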 Conditions: P. falciparum 3D7 crude extract, LDH APAD/NBT absorbance; at 2 µM; stronger effect = higher value.
Experiment [4] in a line: inhibition of 3D7 malaria parasite growth – strain 3D7 (AID 2306).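 Also: 0% = DMSO wells and 100% = chloroquine plus artemisinin control wells.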 Conditions: P. falciparum 3D7 erythrocytic growth, LDH absorbance, 72 h; at 2 µM; stronger effect = higher value.
For experiment [5], the target named is Calcium-dependent protein kinase 1 (Plasmodium falciparum (isolate 3D7)) (UniProt P62344). The experiment is described as follows: PfCDPK1 kinase inhibitors, biochemical, TCAMS library (AID 1159585; cut-off not given, nearly all actives have IC50 up to about 0.98 µM;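 also: inhibitors leave more ATP so luminescence rises with inhibition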). Conditions: recombinant PfCDPK1, Kinase-Glo ATP depletion luminescence.
Chain of Calcium-dependent protein kinase 1 (Plasmodium falciparum (isolate 3D7)) (P62344 whole entry, looked up): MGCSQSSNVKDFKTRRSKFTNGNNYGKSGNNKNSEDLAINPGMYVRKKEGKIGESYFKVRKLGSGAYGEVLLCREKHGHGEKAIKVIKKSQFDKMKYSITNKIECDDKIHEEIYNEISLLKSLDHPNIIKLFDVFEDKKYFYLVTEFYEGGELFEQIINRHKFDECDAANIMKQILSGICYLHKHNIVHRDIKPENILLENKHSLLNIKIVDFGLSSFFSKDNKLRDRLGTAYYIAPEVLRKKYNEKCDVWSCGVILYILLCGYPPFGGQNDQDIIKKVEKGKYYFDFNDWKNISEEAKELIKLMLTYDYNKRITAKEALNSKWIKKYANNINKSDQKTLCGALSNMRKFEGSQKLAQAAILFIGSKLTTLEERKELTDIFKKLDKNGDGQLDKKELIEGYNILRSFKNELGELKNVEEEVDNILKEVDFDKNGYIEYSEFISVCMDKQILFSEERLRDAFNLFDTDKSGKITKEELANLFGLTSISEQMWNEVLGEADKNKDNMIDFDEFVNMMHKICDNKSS
The target of experiment [6] is Plasmodium falciparum protein kinase 6 (PK6, PF3D7_1337100) (UniProt Q8IDW1). Nature of the experiment: PfPK6 kinase inhibitors, biochemical, TCAMS library (AID 1159586). The note with it: recombinant PfPK6, Kinase-Glo ATP depletion luminescence.
Chain of Plasmodium falciparum protein kinase 6 (PK6, PF3D7_1337100) (Q8IDW1 1-305): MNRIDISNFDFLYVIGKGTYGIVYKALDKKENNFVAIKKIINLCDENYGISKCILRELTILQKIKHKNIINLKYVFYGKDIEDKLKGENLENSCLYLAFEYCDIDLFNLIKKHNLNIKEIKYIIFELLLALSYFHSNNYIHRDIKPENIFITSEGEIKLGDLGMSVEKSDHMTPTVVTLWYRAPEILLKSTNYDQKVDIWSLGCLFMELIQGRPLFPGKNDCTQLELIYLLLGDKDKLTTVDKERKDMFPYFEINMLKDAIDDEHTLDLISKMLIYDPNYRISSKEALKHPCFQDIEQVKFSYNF
In experiment [7] the target is Protein kinase 7 (PK7), Plasmodium falciparum 3D7 (PF3D7_0213400) (UniProt Q7YTF7). Nature of the experiment: inhibition of Plasmodium PK7 catalytic activity – biochemical, TCAMS antimalarial set, Kinase-Glo luminescence (AID 1159587). The note with it: recombinant PfPK7, Kinase-Glo ATP depletion luminescence.
Chain of Protein kinase 7 (PK7), Plasmodium falciparum 3D7 (PF3D7_0213400) (Q7YTF7 1-343): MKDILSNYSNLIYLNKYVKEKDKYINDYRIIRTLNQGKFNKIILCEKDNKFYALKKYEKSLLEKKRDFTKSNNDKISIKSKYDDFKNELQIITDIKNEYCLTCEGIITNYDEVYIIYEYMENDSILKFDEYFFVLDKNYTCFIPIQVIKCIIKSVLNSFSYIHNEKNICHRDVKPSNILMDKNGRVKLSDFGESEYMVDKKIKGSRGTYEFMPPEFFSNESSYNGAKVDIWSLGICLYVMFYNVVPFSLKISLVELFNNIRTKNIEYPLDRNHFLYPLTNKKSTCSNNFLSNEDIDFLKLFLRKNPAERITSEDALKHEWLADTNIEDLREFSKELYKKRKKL
In experiment [8] the target is Calcium-dependent protein kinase 4 (Plasmodium falciparum (isolate 3D7)) (UniProt Q8IBS5). Nature of the experiment: PfCDPK4 kinase inhibitors, biochemical, TCAMS library (AID 1159588; cut-off not given, nearly all actives have IC50 up to about 0.91 µM). The note with it: recombinant PfCDPK4, Kinase-Glo ATP depletion luminescence.
Chain of Calcium-dependent protein kinase 4 (Plasmodium falciparum (isolate 3D7)) (Q8IBS5 whole entry, looked up): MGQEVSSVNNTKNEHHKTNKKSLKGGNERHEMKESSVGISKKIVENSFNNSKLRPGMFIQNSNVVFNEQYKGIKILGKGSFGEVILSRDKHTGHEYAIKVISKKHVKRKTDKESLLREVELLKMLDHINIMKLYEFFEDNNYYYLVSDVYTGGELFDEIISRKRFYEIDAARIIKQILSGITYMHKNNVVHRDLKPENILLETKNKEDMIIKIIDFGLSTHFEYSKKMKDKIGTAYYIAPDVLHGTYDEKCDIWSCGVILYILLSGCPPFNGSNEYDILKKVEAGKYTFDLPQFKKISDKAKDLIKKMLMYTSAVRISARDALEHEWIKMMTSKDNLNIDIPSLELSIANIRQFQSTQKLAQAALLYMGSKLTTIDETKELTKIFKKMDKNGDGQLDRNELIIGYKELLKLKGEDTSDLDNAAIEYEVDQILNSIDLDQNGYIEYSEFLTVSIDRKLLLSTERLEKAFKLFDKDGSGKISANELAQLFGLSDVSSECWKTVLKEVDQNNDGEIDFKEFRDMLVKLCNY

Chain of L-lactate dehydrogenase (Plasmodium falciparum (isolate CDC / Honduras)) (Q27743 whole entry, looked up): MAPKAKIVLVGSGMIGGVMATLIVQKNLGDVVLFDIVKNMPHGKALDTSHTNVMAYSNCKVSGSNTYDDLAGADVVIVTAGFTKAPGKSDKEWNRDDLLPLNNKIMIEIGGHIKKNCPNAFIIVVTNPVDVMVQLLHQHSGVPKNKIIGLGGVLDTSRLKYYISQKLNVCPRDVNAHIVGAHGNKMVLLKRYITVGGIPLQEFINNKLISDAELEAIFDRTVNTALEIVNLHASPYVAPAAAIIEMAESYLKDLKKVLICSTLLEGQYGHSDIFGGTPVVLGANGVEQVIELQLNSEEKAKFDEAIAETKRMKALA

Turning to `CCCCCCCOc1ccc(NC(=O)Nc2ccc(Cn3ncc(N4CCCNCC4)c(Cl)c3=O)cc2)cc1`, the values for the growth inhibition in experiment [1] and in experiment [4] were 28% and 87% (active), respectively. The figures for the inhibition in experiment [2] and in experiment [3] were 60% (active) and 2%, respectively. Also, the outcome in experiment [5], in experiment [6], in experiment [7] and in experiment [8] was inactive.

Turning to `O=C(Cc1cnc[nH]1)Nc1cccc(-c2ccc(-c3nc4ccc(F)cc4[nH]3)s2)c1`, the growth inhibition in experiment [1] was 94% (active); in experiment [4] it was 101% (active). Moreover, the inhibition in experiment [2] is 4%; in experiment [3] it was -12%. Further, the result in experiment [5], in experiment [6], in experiment [7] and in experiment [8] was inactive.

`CCc1nc(N)nc(N)c1-c1cccc(Cl)c1`: the growth inhibition in experiment [1] was 1%; in experiment [4], 94% (active). The inhibition in experiment [2] was 60% (active); in experiment [3], 2%. In addition, the result in experiment [5], in experiment [6], in experiment [7] and in experiment [8] was inactive.

Regarding `Cc1cc(N(C)C)nc(Nc2ccc(NC(=O)c3c(F)cccc3F)cc2)n1`, the growth inhibition was 45% in experiment [1] and 94% (active) in experiment [4]. The inhibition in experiment [2] was 50% (active); in experiment [3], -1%. Also, the outcome in experiment [5], in experiment [6], in experiment [7] and in experiment [8] was inactive.

With `NC(=O)Nc1ccc2cn[nH]c2c1`, the growth inhibition in experiment [1] was -2%; in experiment [4] it was 97% (active). The inhibition in experiment [2] was 4%; in experiment [3], -3%. The result in experiment [5], in experiment [6], in experiment [7] and in experiment [8] was inactive.

Consider `COc1ccc2nccc([C@@H](O)CN3CCC(NCc4ccc(OC)c(NC(C)=O)c4)CC3)c2c1`, for which the growth inhibition was 0% in experiment [1] and 90% (active) in experiment [4]. Further, the inhibition is -5% in experiment [2] and -4% in experiment [3]. Besides, the result in experiment [5], in experiment [6], in experiment [7] and in experiment [8] was inactive.

Turning to `Cc1c(O)cccc1Nc1ccnc2ccc(C(F)(F)F)cc12`, the growth inhibition in experiment [1] was 51% (active); in experiment [4] it was 96% (active). Further, the inhibition in experiment [2] was -15%; in experiment [3], -2%. Moreover, the outcome in experiment [5], in experiment [6], in experiment [7] and in experiment [8] was inactive.

For the compound `O=C(/C=C/c1ccc(Cl)c(Cl)c1)NCCCCCN1CCCN(C(=O)Nc2ccc(F)c(F)c2)CC1`, the results for the growth inhibition in experiment [1] and in experiment [4] were -1% and 102% (active), respectively. Also, the results for the inhibition in experiment [2] and in experiment [3] were 26% and -2%, respectively. For the same compound, the result in experiment [5], in experiment [6], in experiment [7] and in experiment [8] was inactive.

On to `CCCC1N=C(N)N=C(N)N1c1cccc(C(F)(F)F)c1` (stereo not given), for which the growth inhibition in experiment [1] is 7%; in experiment [4], 95% (active). For the same compound, the inhibition in experiment [2] was 22%; in experiment [3] it was 5%. The result in experiment [5], in experiment [6], in experiment [7] and in experiment [8] was inactive.

For `Cn1nc(-c2ccc(S(=O)(=O)N3CCC(CCN4CCC(c5c[nH]c6ccccc56)CC4)CC3)s2)cc1C(F)(F)F`, the growth inhibition was 22% in experiment [1] and 94% (active) in experiment [4]. The results for the inhibition in experiment [2] and in experiment [3] were 40% and 4%, respectively. For the same compound, the result in experiment [5], in experiment [6], in experiment [7] and in experiment [8] was inactive.

Take `Oc1ccc(Cc2cc(Oc3c(I)cc(CCc4ncc[nH]4)cc3I)ccc2O)cc1`: the growth inhibition in experiment [1] is 32%; in experiment [4], 101% (active). The inhibition was 10% in experiment [2] and -3% in experiment [3]. Moreover, the result in experiment [5], in experiment [6], in experiment [7] and in experiment [8] was inactive.

Consider `COc1ccc2c(c1)[nH]c1c(/C=C/c3ccc([N+](=O)[O-])cc3)nccc12`, for which the growth inhibition in experiment [1] is 63% (active); in experiment [4], 100% (active). Moreover, the figures for the inhibition in experiment [2] and in experiment [3] were 4% and 3%, respectively. In addition, the result in experiment [5], in experiment [6], in experiment [7] and in experiment [8] was inactive.

Turning to `CN(C)CCOc1cc(NC(=O)Nc2ccc(-c3ccccc3)cc2Cl)ccc1I`, the growth inhibition is 93% (active) in experiment [1] and 102% (active) in experiment [4]. The inhibition in experiment [2] is 25%; in experiment [3], 3%. The outcome in experiment [5], in experiment [6], in experiment [7] and in experiment [8] was inactive.

On to `O=C(Nc1cccc(C(F)(F)F)c1)c1ccc(S(=O)(=O)NCC2CCCN(CC3CCCCC3)C2)cc1` (stereo not given), for which the growth inhibition in experiment [1] was 9%; in experiment [4] it was 95% (active). For the same compound, the inhibition in experiment [2] is 26%; in experiment [3], -4%. Moreover, the outcome in experiment [5], in experiment [6], in experiment [7] and in experiment [8] was inactive.

In the case of `O=C(Nc1cccc(CN2CCN(Cc3ccc(O)cc3)CC2)c1)c1cc2ccccc2s1`, the results for the growth inhibition in experiment [1] and in experiment [4] were 26% and 100% (active), respectively. The inhibition in experiment [2] is 15%; in experiment [3], -4%. Moreover, the result in experiment [5], in experiment [6], in experiment [7] and in experiment [8] was inactive.

Consider `CCCNCc1ccc(-c2ccc(CN(CCOC)C(=O)c3cccc(C#N)c3)cc2)nc1`, for which the growth inhibition was 14% in experiment [1] and 84% (active) in experiment [4]. Also, the inhibition in experiment [2] and in experiment [3] was -2% in each case. Further, the outcome in experiment [5], in experiment [6], in experiment [7] and in experiment [8] was inactive.

Take `CN(C)c1ccc(-c2csc(C(=O)NC3CCN(CCC(C)(C)C)C3)c2)cc1` (stereo not given): the growth inhibition in experiment [1] is 36%; in experiment [4] it was 95% (active). For the same compound, the inhibition in experiment [2] was 20%; in experiment [3], 2%. For the same compound, the outcome in experiment [5], in experiment [6], in experiment [7] and in experiment [8] was inactive.

With `CSc1ccc(CN2CCC(NC(=O)c3ccc(-c4cccc(Cl)c4)s3)CC2)cc1`, the growth inhibition in experiment [1] was 19%; in experiment [4], 86% (active). For the same compound, the figures for the inhibition in experiment [2] and in experiment [3] were 75% (active) and -2%, respectively. Further, the outcome in experiment [5], in experiment [6], in experiment [7] and in experiment [8] was inactive.

Take `CC1CN(Cc2cccc(-c3ccc(-c4nc5ccccc5[nH]4)cc3)c2)CC(C)O1` (stereo not given): the values for the growth inhibition in experiment [1] and in experiment [4] were 88% (active) and 90% (active), respectively. Moreover, the inhibition was 37% in experiment [2] and -6% in experiment [3]. For the same compound, the outcome in experiment [5], in experiment [6], in experiment [7] and in experiment [8] was inactive.

`COc1cc(F)c2nccc([C@@H](O)CN3CCC(NCc4ccc5c(n4)NC(=O)CS5)CC3)c2c1`: the growth inhibition was 25% in experiment [1] and 103% (active) in experiment [4]. Also, the inhibition in experiment [2] was 23%; in experiment [3], -4%. The result in experiment [5], in experiment [6], in experiment [7] and in experiment [8] was inactive.

Values taken from PubChem BioAssay.
